Our source for the cytotoxicity values is PubChem BioAssay AID431 (Sanford-Burnham Center for Chemical Genomics, 2006).

Each structure is given as a SMILES string. Out of some 63,000 compounds screened, about 1,100 (1.7%) were called active.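 Rule for the calls: active = compounds whose percent cytotoxicity in the single-dose primary screen, scaled between solvent and toxic-drug controls, exceeds 50; inactive = the rest.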 The full list was thinned out, with actives kept by preference. Results with a measured potency or affinity are listed apart.

The assay can be described thus: viability loss of HPDE-C7K cells – cell-based, fluorescence, HTS, primary screen (AID 431).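 Note: 0% = DMSO solvent wells and 100% = doxorubicin-treated wells.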 The settings on record: HPDE-C7K KRASV12 cells, Alamar Blue viability, 48 h; at 10 µM; stronger effect = higher value. In general terms: Resazurin is reduced to fluorescent resorufin, in cell work by metabolically active cells.
Regarding `Cc1cc(C)n(-c2nc(Nc3ccccc3)nc(-n3nc(C)cc3C)n2)n1`, the cytotoxicity is 9.6% (inactive).

Consider `Cc1ccc(-c2c(C)c(-c3ccc(F)cc3)nc(N)c2C#N)o1`, for which the cytotoxicity is 19.3% (inactive).

As to `COc1cccc(-c2nc(NC(C)C)c3ccccc3n2)c1O`, the cytotoxicity was 42.1% (inactive).

Turning to `COc1cc2c(cc1OC)CN(C(=O)CSc1nnc3scc(-c4ccccc4)n13)CC2`, the cytotoxicity was 1.3% (inactive).

Take `O=C(O)CCN1C(=O)C2C3C=CC(C3)C2C1=O` (centres undefined): the cytotoxicity was 4.7% (inactive).

As for `CCOC(=O)c1cccc(C(=O)OCC)n1`, the cytotoxicity was -5.9% (inactive).

As for `COc1ccc2[nH]c(=O)c(CN(Cc3ccco3)C(=O)c3ccccc3)cc2c1`, the cytotoxicity was -1.9% (inactive).

Regarding `O=C(NCc1ccccc1)N1CCC(c2nc3ccccc3[nH]2)CC1`, the cytotoxicity is -0.6% (inactive).

As for `CN(C)c1oc(-c2ccc(OCc3ccc(Cl)cc3)cc2)nc1C#N`, the cytotoxicity is 51.7% (active).

Take `CN(CC(=O)Nc1ccccc1Cl)C(=O)COC(=O)CNC(=O)c1ccc(Br)o1`: the cytotoxicity is -18.6% (inactive).

For `COCCN(C(=O)Cc1cccs1)c1nnc(-c2ccncc2)s1`, the cytotoxicity was -16.9% (inactive).

On to `Cc1ccc(S(=O)(=O)C(C#N)c2nc3ccccc3nc2N2CCCC2)cc1C` (centres undefined), for which the cytotoxicity is 56.7% (active).

Regarding `CC(C)Cn1c(SCC(=O)NC2CCCc3ccccc32)nc(O)cc1=O` (centres undefined), the cytotoxicity is -9.4% (inactive).

As for `CCCN(C#N)c1nc(NCC)nc(NC(C)C)n1`, the cytotoxicity is -9.4% (inactive).

On to `O=C1CC(c2ccco2)CC2=C1C1c3ccccc3C(=O)N1c1ccccc1N2` (centres undefined), for which the cytotoxicity was 51.6% (active).

Regarding `COc1cc(C2=NOC(C(=O)NCc3ccc(F)cc3)C2)cc(OC)c1OC` (centres undefined), the cytotoxicity is 55.1% (active).

Take `O=C(CN1CCN(c2ccc(Cl)cc2)CC1)Nc1ccc(F)c(F)c1`: the cytotoxicity is -4.6% (inactive).

Take `CSc1ccccc1NC(=O)c1ccco1`: the cytotoxicity is 4.6% (inactive).

Take `CCCC(=O)Nc1cc(-c2nn(C)c(=O)c3ccccc23)ccc1N1CCCCC1`: the cytotoxicity was -4.5% (inactive).

As to `COc1ccc(C2c3c(-c4ccccc4O)n[nH]c3C(=O)N2CCc2ccc(OC)c(OC)c2)cc1` (centres undefined), the cytotoxicity is 51.4% (active).

Consider `C=CCNc1nc(NCc2ccccc2)c(C#N)c2c1CN(C)CC2`, for which the cytotoxicity was 19.2% (inactive).

`CC(=O)Oc1c(Cl)c(N2CCOCC2)c(OC(C)=O)c2ccccc12`: the cytotoxicity is -27.5% (inactive).

On to `Cc1nn(Cc2ccc(C(=O)NC3CCCCC3)o2)c(C)c1Br`, for which the cytotoxicity was 10.5% (inactive).

As to `Cc1ccc(C)c(N2CCN(C(=O)c3ccc(NS(=O)(=O)c4c(C)noc4C)cc3)CC2)c1`, the cytotoxicity is 17.4% (inactive).

For the compound `CCN(CC)CCNC(=O)c1c(C)oc2cc(Br)c(OC)cc12`, the cytotoxicity was 15.1% (inactive).

As to `COc1ccc(CNC(=O)C2CC(c3ccc(F)cc3)=NO2)cc1` (centres undefined), the cytotoxicity was 1.6% (inactive).

With `Cc1ccc(S(=O)(=O)c2c(C)nn(C(C)(C)C)c2OC(=O)c2ccco2)cc1`, the cytotoxicity was 5.7% (inactive).

With `C/C=C/Cn1c(SCc2ccc(C)cc2)nc2c1c(=O)[nH]c(=O)n2C`, the cytotoxicity is 57.9% (active).

`O=C(c1ccco1)[C@@H]1[C@@H]2C(=O)N(c3ccc(F)cc3)C(=O)[C@@H]2C2c3ccccc3C=CN21` (some centres undefined): the cytotoxicity is 6.6% (inactive).

On to `CN(C)CCNc1nc(-c2ccco2)c2c(c1C#N)CC(C)(C)OC2`, for which the cytotoxicity is -0.3% (inactive).

On to `Cc1cc(NC(=O)c2cnn3c(C(F)F)cc(C4CC4)nc23)no1`, for which the cytotoxicity is 20.6% (inactive).

Turning to `COC(=O)C1=C(N)OC2=C(C(=O)CC(C)(C)C2)C1c1ccoc1` (centres undefined), the cytotoxicity is -4% (inactive).

For the compound `Cc1ccc(SCc2[nH]nc3c2C(c2ccc(C)o2)C(C#N)=C(N)O3)cc1` (centres undefined), the cytotoxicity is 10.8% (inactive).

In the case of `Cc1ccc(-n2ncc3c(NCc4ccco4)ncnc32)c(C)c1`, the cytotoxicity is 5.4% (inactive).

`O=C(C1CCN(S(=O)(=O)c2cccnc2)CC1)N1CCN(C2CCCC2)CC1`: the cytotoxicity was -8.1% (inactive).

For the compound `CCOc1ccccc1NC(=O)N1C2CCCC1CC(NC(=O)C1CC1)C2` (centres undefined), the cytotoxicity was -3.2% (inactive).

For the compound `CCOC(=O)C1CCCN(C(=O)c2ccc(CS(=O)(=O)Cc3ccccc3C)o2)C1` (centres undefined), the cytotoxicity is 16.4% (inactive).

In the case of `N#CC1=C(N)NC(SCC(=O)Nc2ccccc2)=C(C#N)C12CCCC2`, the cytotoxicity was 0.4% (inactive).

`c1ccc(-c2nnc(N3CCN(c4ccccn4)CC3)c3ccccc23)cc1`: the cytotoxicity is -2.1% (inactive).

As to `O=C(O)CCS(=O)(=O)Cc1ccccc1F`, the cytotoxicity is 1.1% (inactive).

Turning to `Cc1cccc(NC(=O)c2cc3c(n(-c4ccccc4)c2=O)CCCC3=O)n1`, the cytotoxicity was 20% (inactive).

Consider `CS(=O)(=O)N1CCC(c2noc(-c3ccc(C(F)(F)F)cc3)n2)CC1`, for which the cytotoxicity was 0.2% (inactive).

On to `CCOc1ccc(N2CC(C(=O)Nc3ccc(F)cc3F)CC2=O)cc1` (centres undefined), for which the cytotoxicity is -19.6% (inactive).

Take `CCOc1ccc(C2=Nn3c(nnc3-c3ccc(OC)cc3)SC2)cc1`: the cytotoxicity was 40.7% (inactive).

`COCCCNC(=O)CS(=O)(=O)Cc1nc(-c2cccc(OC)c2)oc1C`: the cytotoxicity is -6.5% (inactive).

With `CN(CCc1ccccn1)C(=O)CCNC(=O)Cn1cnc2ccccc2c1=O`, the cytotoxicity was -9.4% (inactive).

Consider `Cn1c(=O)c2c(nc(NCCCN3CCOCC3)n2Cc2ccc(Cl)cc2Cl)n(C)c1=O`, for which the cytotoxicity is 0.9% (inactive).

In the case of `CC1CCCCN1S(=O)(=O)c1ccc(NC(=O)c2cccc(-n3cnnn3)c2)cc1` (centres undefined), the cytotoxicity was 20.3% (inactive).

For `COc1ccc(-n2nnnc2-c2cccnc2)cc1`, the cytotoxicity is 0.7% (inactive).

`Cc1ccc(C)c(S(=O)(=O)C(C#N)c2nc3ccccc3nc2N2CCOCC2)c1` (centres undefined): the cytotoxicity is -1.1% (inactive).

Turning to `CCOC(=O)c1c2n(c3ccc(O)cc13)CCCCC2`, the cytotoxicity was 2.9% (inactive).

For the compound `O=C(c1cccnc1)N1CCC(c2nc3ccccc3[nH]2)CC1`, the cytotoxicity was -11.8% (inactive).

`O=C(Nc1ccc(S(=O)(=O)N2CCCCCC2)cc1)c1ccc(Br)o1`: the cytotoxicity is 55.5% (active).

`Cc1cc(NC(=O)c2cc3n(n2)C(C(F)(F)F)CC(c2ccc(Cl)c(Cl)c2)N3)no1` (centres undefined): the cytotoxicity is 14.7% (inactive).

As to `COc1ccc(-c2cn3cccnc3n2)cc1NC(=O)c1ccc(Br)o1`, the cytotoxicity was 8.3% (inactive).

With `COc1ccc(-c2cc(-c3cc(F)ccc3O)[nH]n2)cc1OC`, the cytotoxicity was 8.8% (inactive).

In the case of `CC(CN1CCCCC1)OC(=O)c1cc2ccccc2o1` (centres undefined), the cytotoxicity is -6.7% (inactive).

`CC1CCc2nn(CC(=O)N3CCCCCC3)cc2C1` (centres undefined): the cytotoxicity is 2.2% (inactive).

Consider `c1ccc2c(c1)[nH]c1c(N3CCSCC3)ncnc12`, for which the cytotoxicity is 44.2% (inactive).

With `COc1ccccc1C1c2c(oc3ccc(Cl)cc3c2=O)C(=O)N1c1cc(C)on1` (centres undefined), the cytotoxicity is -23.6% (inactive).

Take `O=C(c1nc2nc(-c3ccc(Cl)cc3)cc(C(F)(F)F)n2n1)N1CCOCC1`: the cytotoxicity is 3.6% (inactive).

Turning to `CS(=O)(=O)N1CCCC(c2nc(-c3ccc(S(=O)(=O)NCc4ccccc4)cc3)no2)C1` (centres undefined), the cytotoxicity was -5.6% (inactive).

In the case of `Cc1nnc(SCCn2c(N3CCCC(C)C3)nc3c2c(=O)n(C)c(=O)n3C)s1` (centres undefined), the cytotoxicity is 6.4% (inactive).

Consider `COc1cccc(NC(=O)COC(=O)c2cccnc2)c1`, for which the cytotoxicity is -8.8% (inactive).

As for `OCCN(CC(O)Cn1ccc2ccccc21)CC(O)Cn1ccc2ccccc21` (centres undefined), the cytotoxicity is 29.1% (inactive).

For the compound `Cn1c(SCc2nc3ccccc3[nH]2)nnc1-c1cccs1`, the cytotoxicity is -13.1% (inactive).

Take `O=C(O)CSCCC(=O)Nc1ccc(F)cc1`: the cytotoxicity is -3.7% (inactive).

On to `CN1CCN(S(=O)(=O)c2ccc(NC(=O)Nc3cccc(Cl)c3)cc2)CC1`, for which the cytotoxicity was 53% (active).

In the case of `O=C(NC1=NCCS1)c1ccc2c(c1)C(=O)N(Cc1ccco1)C2=O`, the cytotoxicity was -7.1% (inactive).

`CCOc1ccccc1NC(=O)CSc1nnnn1-c1ccc(C(=O)OC)cc1`: the cytotoxicity was 0.9% (inactive).

For `O=C(NCc1ccc2c(c1)OCO2)c1nnc(Cc2ccc(Cl)cc2)o1`, the cytotoxicity was 1.6% (inactive).

As for `CC(NCCC(c1ccccc1)c1ccccc1)c1ccccc1` (centres undefined), the cytotoxicity was 90.2% (active).

As for `CCCC(=O)NCCc1nc2ccccc2n1C`, the cytotoxicity was -5.4% (inactive).

In the case of `O=C(NC1CCCCCCC1)c1c(O)c2ccccc2[nH]c1=O`, the cytotoxicity is -19.1% (inactive).

`O=c1cc(-c2ccccc2)[nH]c2ccccc12`: the cytotoxicity is 46.8% (inactive).

Regarding `Cc1cccc(-n2ncc3c(NCc4ccco4)ncnc32)c1`, the cytotoxicity is 69.2% (active).

On to `Cc1ccc2[nH]c3c(c2c1)CN(C(=O)CN1CCCc2ccccc21)CC3`, for which the cytotoxicity is 54.4% (active).

Consider `CCOC(=O)C1=C(CSc2nc(C)cc(C)c2C#N)OC(N)=C(C#N)C1c1cccs1` (centres undefined), for which the cytotoxicity was -2.2% (inactive).

In the case of `Cc1nc(Nc2ccncc2)c2oc3ccccc3c2n1`, the cytotoxicity is -14.9% (inactive).

For `CC(C)(C)c1ccc(OCC(=O)NCc2ccco2)c(Br)c1`, the cytotoxicity was 84.5% (active).

Turning to `CC1=C(C(=O)OCc2ccccc2)C(c2ccco2)C2=C(CC(C)(C)CC2=O)N1` (centres undefined), the cytotoxicity is 7.4% (inactive).

In the case of `CCCCOC(=O)CSc1nc(N)c(C#N)c(-c2ccc(OCC)cc2)c1C#N`, the cytotoxicity was 17% (inactive).

Consider `C=CCn1c(O)c(C2=c3ccccc3=NC2=O)s/c1=N/c1nccs1`, for which the cytotoxicity was -2.3% (inactive).

In the case of `c1ccc(N2CCOCC2)c(Nc2nc3ccccc3n3cnnc23)c1`, the cytotoxicity is 0.7% (inactive).

Take `Cc1cc(S(=O)(=O)N2CCC(NC(=O)C34CC5CC(CC(C5)C3)C4)CC2)ccc1-n1cnnn1`: the cytotoxicity is -5.5% (inactive).

Turning to `Nc1nnnn1/N=C/C=C/c1ccccc1`, the cytotoxicity is -19.8% (inactive).

Regarding `CCOC(=O)c1sc(NC(=O)CSc2nc3c(cc2C#N)CCCCCC3)c(C#N)c1C`, the cytotoxicity was 81.6% (active).

On to `CCOC(=O)c1sc(NC(=O)CSc2n[nH]c(-c3ccccc3)n2)c(C#N)c1C`, for which the cytotoxicity is -1.8% (inactive).

Take `CCOC(=O)c1ccc(NC(=O)CCc2nc(-c3ccc(Cl)cc3)no2)cc1`: the cytotoxicity was 0.1% (inactive).

Take `c1ccc(-c2ccc(-c3ccccn3)nn2)nc1`: the cytotoxicity is 7.3% (inactive).

Consider `C=CCn1c(COc2ccccc2)nnc1SCC(=O)Nc1ccc(S(N)(=O)=O)cc1`, for which the cytotoxicity was -13.8% (inactive).

`CNC(=O)C1C2C=CC3(O2)C1C(=O)N(C1CC1)C3C(=O)NCc1ccc(OC)cc1` (centres undefined): the cytotoxicity was 3.6% (inactive).

Regarding `NC(=O)c1c(NC(=O)c2cccs2)sc2c1CCCCCC2`, the cytotoxicity was 57.6% (active).

On to `Cc1csc(NC(=O)c2nc(-c3ccccc3)n(-c3ccccc3)n2)n1`, for which the cytotoxicity was -19.1% (inactive).

As for `COc1ccc(C(=O)N2CCN(c3cccc(Cl)c3)CC2)c(OC)c1`, the cytotoxicity is 50.5% (active).

As to `Cc1ccccc1NS(=O)(=O)c1ccc2[nH]cc(C(=O)NCCCN3CCOCC3)c(=O)c2c1`, the cytotoxicity is 3.9% (inactive).

Regarding `c1ccc(-n2c(-c3ccco3)nnc2N2CCOCC2)cc1`, the cytotoxicity is -4.7% (inactive).

For `CCCc1nc2sc3c(SCC(=O)NCc4ccco4)ncnc3c2c2c1CCC2`, the cytotoxicity was 50.3% (active).

On to `CCCCOc1ccc(S(=O)(=O)Nc2cc(OC)ccc2OC)cc1`, for which the cytotoxicity was 32.5% (inactive).
